Read-outs that look alike come from different tables or passages of the source.
How the values were obtained:
Set-up in all cases: species or system human, MV4-11 + K-562 + COLO205 + SK-N-BE2 + OVCAR-8
AGK = settings: read-out: apparent Kd, compound concentrations: 100 nM and 1000 nM (sheet 'Samples'), n = 1
AKT1 = settings: read-out: apparent Kd, n = 1
AKT2 = settings: read-out: apparent Kd, n = 1
CDK17 = settings: read-out: apparent Kd; compound concentrations: 100 nM and 1000 nM (sheet 'Samples'), CATDS: 6.2311196568293398E-2; n = 1
CLK4 = settings: read-out: apparent Kd; compound concentrations: 100 nM and 1000 nM (sheet 'Samples'), CATDS: 7.8018331182730397E-2; n = 1
MAP2K1 = settings: read-out: apparent Kd; compound concentrations: 100 nM and 1000 nM (sheet 'Samples'), CATDS: 7.0817886716783296E-2; n = 1
MAP2K2 = settings: read-out: apparent Kd; compound concentrations: 100 nM and 1000 nM (sheet 'Samples'), CATDS: 8.1065909718248605E-2; n = 1
MAPKAPK2 = settings: read-out: apparent Kd, compound concentrations: 100 nM and 1000 nM (sheet 'Samples'), n = 1
NNT = settings: read-out: apparent Kd; compound concentrations: 100 nM and 1000 nM (sheet 'Samples'), CATDS: 6.8216764859784895E-2; n = 1
NQO1 = settings: read-out: apparent Kd; compound concentrations: 100 nM and 1000 nM (sheet 'Samples'), CATDS: 0.112965714749218; n = 1
PIP4K2C = settings: read-out: apparent Kd; compound concentrations: 100 nM and 1000 nM (sheet 'Samples'), CATDS: 6.1582136800339998E-2; n = 1
PRKAG2 = settings: read-out: apparent Kd; compound concentrations: 100 nM and 1000 nM (sheet 'Samples'), CATDS: 7.1492957845938399E-2; n = 1
TNIK = settings: read-out: apparent Kd; compound concentrations: 100 nM and 1000 nM (sheet 'Samples'), CATDS: 6.4996238797789693E-2; n = 1
VDAC3 = settings: read-out: apparent Kd; compound concentrations: 100 nM and 1000 nM (sheet 'Samples'), CATDS: 6.7332646365255294E-2; n = 1
ATM = settings: read-out: apparent Kd; compound concentrations:100 nM and 1000 nM (sheet 'Samples'); n = 1
CIT = settings: read-out: apparent Kd; compound concentrations:100 nM and 1000 nM (sheet 'Samples'); n = 1
ERBB3 = settings: read-out: apparent Kd; compound concentrations:100 nM and 1000 nM (sheet 'Samples'); n = 1
GSK3A = settings: read-out: apparent Kd; compound concentrations:100 nM and 1000 nM (sheet 'Samples'); n = 1
GSK3B = settings: read-out: apparent Kd; compound concentrations:100 nM and 1000 nM (sheet 'Samples'); n = 1
LATS1 = settings: read-out: apparent Kd; compound concentrations:100 nM and 1000 nM (sheet 'Samples'); n = 1
MARK2 = settings: read-out: apparent Kd; compound concentrations:100 nM and 1000 nM (sheet 'Samples'); n = 1
MARK3 = settings: read-out: apparent Kd; compound concentrations:100 nM and 1000 nM (sheet 'Samples'); n = 1
MARK4 = settings: read-out: apparent Kd; compound concentrations:100 nM and 1000 nM (sheet 'Samples'); n = 1
PAK4 = settings: read-out: apparent Kd; compound concentrations:100 nM and 1000 nM (sheet 'Samples'); n = 1
PAK6 = settings: read-out: apparent Kd; compound concentrations:100 nM and 1000 nM (sheet 'Samples'); n = 1
PKN1 = settings: read-out: apparent Kd; compound concentrations:100 nM and 1000 nM (sheet 'Samples'); n = 1
PKN3 = settings: read-out: apparent Kd, n = 1
PRKACA = settings: read-out: apparent Kd; compound concentrations:100 nM and 1000 nM (sheet 'Samples'); n = 1
PRKACB = settings: read-out: apparent Kd; compound concentrations:100 nM and 1000 nM (sheet 'Samples'); n = 1
PRKCD = settings: read-out: apparent Kd; compound concentrations:100 nM and 1000 nM (sheet 'Samples'); n = 1
PRKCQ = settings: read-out: apparent Kd; compound concentrations:100 nM and 1000 nM (sheet 'Samples'); n = 1
PRKG1 = settings: read-out: apparent Kd; compound concentrations:100 nM and 1000 nM (sheet 'Samples'); n = 1
PRKX = settings: read-out: apparent Kd; compound concentrations:100 nM and 1000 nM (sheet 'Samples'); n = 1
TTN = settings: read-out: apparent Kd; compound concentrations:100 nM and 1000 nM (sheet 'Samples'); n = 1
CSNK1D = settings: read-out: apparent Kd; compound concentrations: 100 nM and 1000 nM (sheet 'Samples'), CATDS: 0.14002934621816099; n = 1
CSNK1E = settings: read-out: apparent Kd; compound concentrations: 100 nM and 1000 nM (sheet 'Samples'), CATDS: 9.5278515441506895E-2; n = 1
JAK2 = settings: read-out: apparent Kd; compound concentrations: 100 nM and 1000 nM (sheet 'Samples'), CATDS: 0.169567440751725; n = 1
MAPK14 = settings: read-out: apparent Kd; compound concentrations: 100 nM and 1000 nM (sheet 'Samples'), CATDS: 0.109512285169825; n = 1
MAPK9 = settings: read-out: apparent Kd; compound concentrations: 100 nM and 1000 nM (sheet 'Samples'), CATDS: 8.7291809991309394E-2; n = 1
PRKD2 = settings: read-out: apparent Kd; compound concentrations: 100 nM and 1000 nM (sheet 'Samples'), CATDS: 9.5055877721236803E-2; n = 1
PRKD3 = settings: read-out: apparent Kd; compound concentrations: 100 nM and 1000 nM (sheet 'Samples'), CATDS: 9.9429548898697998E-2; n = 1
[1] = compound concentrations:100 nM and 1000 nM (sheet 'Samples')

Q: With `Cc1nnc(-c2ccc(C)c(-c3ccc(C(=O)NCc4ccc(Cl)cc4)cc3)c2)o1` [GW708893X] as the compound, how does the potency estimated from few doses (AGK; CATDS: 6.7196554082181503E-2) read?
A: 1.82 µM

Q: What about the potency estimated from few doses (AKT1; compound concentrations: 100 nM and 1000 nM (sheet 'Samples'), CATDS: 5.9892362604304798E-2) of the same compound?
A: 2.38 µM

Q: And the potency estimated from few doses (AKT2; compound concentrations: 100 nM and 1000 nM (sheet 'Samples'), CATDS: 8.2030939692010002E-2)?
A: 1.22 µM

Q: And the potency estimated from few doses (CDK17)?
A: 2.16 µM

Q: And the potency estimated from few doses (CLK4)?
A: 1.34 µM

Q: What about the potency estimated from few doses (MAP2K1) of the same compound?
A: 1.63 µM

Q: And the potency estimated from few doses (MAP2K2)?
A: 1.25 µM

Q: And the potency estimated from few doses (MAPKAPK2; CATDS: 7.7313280603985193E-2)?
A: 1.37 µM

Q: And the potency estimated from few doses (NNT)?
A: 1.76 µM

Q: What about the potency estimated from few doses (NQO1) of the same compound?
A: 0.726 µM

Q: And the potency estimated from few doses (PIP4K2C)?
A: 2.22 µM

Q: And the potency estimated from few doses (PRKAG2)?
A: 1.59 µM

Q: And the potency estimated from few doses (TNIK)?
A: 1.96 µM

Q: And the potency estimated from few doses (VDAC3)?
A: 1.81 µM

Q: Which results are given for `CCn1c(-c2nonc2N)nc2c(C#CC(C)(C)O)ncc(OC[C@@H]3CCCN3)c21.O=C(O)C(F)(F)F` [GSK614526A]?
A: potency estimated from few doses (AKT1; [1]): 1.09 µM; potency estimated from few doses (AKT2; [1]): 0.934 µM; potency estimated from few doses (ATM): 0.303 µM; potency estimated from few doses (CIT): 0.983 µM; potency estimated from few doses (ERBB3): 1.81 µM; potency estimated from few doses (GSK3A): 0.365 µM; potency estimated from few doses (GSK3B): 0.44 µM; potency estimated from few doses (LATS1): 0.634 µM; potency estimated from few doses (MARK2): 0.762 µM; potency estimated from few doses (MARK3): 0.607 µM; potency estimated from few doses (MARK4): 1.04 µM; potency estimated from few doses (PAK4): 0.0667 µM; potency estimated from few doses (PAK6): 0.821 µM; potency estimated from few doses (PKN1): 0.215 µM; potency estimated from few doses (PKN3; [1]): 0.15 µM; potency estimated from few doses (PRKACA): 0.144 µM; potency estimated from few doses (PRKACB): 0.51 µM; potency estimated from few doses (PRKCD): 2.14 µM; potency estimated from few doses (PRKCQ): 1.17 µM; potency estimated from few doses (PRKG1): 0.0699 µM; potency estimated from few doses (PRKX): 0.00138 µM; potency estimated from few doses (TTN): 0.544 µM

Q: What does the source list for `OCCn1c(-c2ccncc2)c(-c2ccc(F)cc2)c2ncccc21` [RO1155798-000]?
A: potency estimated from few doses (AGK; CATDS: 7.7586701088880605E-2): 2 µM; potency estimated from few doses (CSNK1D): 0.582 µM; potency estimated from few doses (CSNK1E): 1.19 µM; potency estimated from few doses (JAK2): 0.432 µM; potency estimated from few doses (MAPK14): 0.897 µM; potency estimated from few doses (MAPK9): 1.46 µM; potency estimated from few doses (MAPKAPK2; CATDS: 8.8585007822458595E-2): 1.41 µM; potency estimated from few doses (PKN3; compound concentrations: 100 nM and 1000 nM (sheet 'Samples'), CATDS: 8.9898852115076394E-2): 1.36 µM; potency estimated from few doses (PRKD2): 1.2 µM; potency estimated from few doses (PRKD3): 1.09 µM

Source: paper PMC11062922 (Nature Chemical Biology, 2023)
